Assay outcomes from PubChem.
An excerpt weighted towards active compounds, which were near 21% of everything screened.
Shiga inhibitor: Shiga toxin inhibition; 9.2% of 290,000 active; AID 2315; inhibition, % at 38.7 µM; Vero cells, Shiga toxin protein synthesis inhibition reporter; in the data active = inhibition mostly above about 28%, no sharp cut-off; inactive = mostly below about 43%; also: 0% is about no effect
Pf growth 96h: P. falciparum growth inhibition at 96 hour, primary screen for plastid delayed-death inhibitors; 6.9% of 320,000 active; P. falciparum luciferase reporter growth, 96 h; AID 504834; Potency, µM (highest dose often 28.7 µM), inactives show at the highest dose activity change, negative = inhibition, most hits filed as inhibitors; also: potency is read from the fitted curve at half-maximal effect; % is scaled to controls: 0 for no effect and ±100 for the full control effect
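Readout is luminescence from an integrated firefly luciferase in P. falciparum. Red cells, 2% hematocrit and 0.05% parasitemia final, were cultured with compound through two parasite generations (96 hours) at 37 C, 5% CO2.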
Pf growth 48h: inhibits P. falciparum growth in the first generation, 48 h; P. falciparum luciferase growth in erythrocytes, 48 h; Potency, µM (doses to about 28.7 µM), without a hit: at the highest dose activity change, negative = inhibition, usual class: inhibitors; 5.9% of 310,000 active; also: potency is read from the fitted curve at half-maximal effect; % is scaled to controls: 0 for no effect and ±100 for the full control effect
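Cell-based growth assay: transgenic P. falciparum expressing firefly luciferase, cultured in red cells within RPMI 1640 containing 0.5% w/v Albumax, 24 mM bicarbonate and gentamycin. A drop in luciferase activity indicates inhibition.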
CHX counter: affects cycloheximide protein synthesis inhibition readout, counter-screen | cell reporter, cycloheximide protein synthesis inhibition counterscreen | max response, % | 12% of 300,000 active; in the data active = max response mostly above about 13%, no sharp cut-off; inactive = mostly below about 14%; also: read at 38.3 µM for the half of the compounds with a filed dose; 0% is about no effect
NS1 inh: inhibitors of influenza NS1 protein function | 0.4% of 270,000 active | AID 2326 | Potency, µM (highest dose often 46.1 µM), for the others: at the top dose activity, positive = more growth; calls by dose curve; also: potency is read from the fitted curve at half-maximal effect; actives are rising curves; nearly all actives have a fitted effect of over 50% in size
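S. cerevisiae expressing influenza A NS1, grown in glucose, washed, then diluted 1:100 into pH 6.0 -URA galactose medium with 23 nl compound. Growth recovery read as OD600; NS1-free strain serves as control.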
Sm TGR inh: inhibitors of Schistosoma mansoni thioredoxin glutathione reductase; Q962Y6; purified TGR, DTNB reduction, TNB absorbance 405 nm; Potency, µM (doses to about 114 µM), for inactives: top-dose activity change, negative = inhibition, usual class: inhibitors; 3% of 360,000 active; AID 485364; also: potency is read from the fitted curve at half-maximal effect; % is scaled to controls: 0 for no effect and ±100 for the full control effect; nearly all actives have a fitted effect of over 60% in size
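TGR 20 nM + NADPH 100 uM (dispensed conc.), cpd preinc 15 min RT; start with NADPH (500 uM addition) then DTNB (15 mM addition). Kinetic TNB absorbance, 405 nm filter. Four-parameter Hill fit across titration.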
* = called active by the depositor; ? = inconclusive; . = not tested or not shown; + = active, no number; [ ] = remark or other dose. Unless noted, calls follow the shape of the dose curve; as a rule, active = well fitted curve in the direction sought with a large enough effect; inconclusive = small, poorly fitted or top-dose-only effect, or another doubt; inactive = no such curve, though single readings can be large; an effect the other way counts as inactive or inconclusive.

SMILES | Shiga inhibitor | Pf growth 96h | Pf growth 48h | CHX counter | NS1 inh | Sm TGR inh
O=C(CSc1ccc(-c2cccnc2)nn1)Nc1ccccc1F | -3 | -23% | -7% | 6 | 2% | -26%
Cc1c(C(=O)NNC(=S)Nc2cccc(Cl)c2)nnn1-c1ccccc1 | + | 20% | 23% | 57* | -12% | 2%
Cc1nc2sc(C(c3cccs3)N3CC(C)CC(C)C3)c(O)n2n1 (stereo unspecified) | -12 | ? | 6.6µM* | -3 | -40% | -15%
CCOC(=O)N1CCc2c(sc3ncn(Cc4ccc(F)cc4)c(=O)c23)C1 | 18 | 5.9µM* | 10µM* | -4 | -2% | 2%
CCCOc1ccc(/C=C2\SC(=S)N(CC3CCCO3)C2=O)cc1 (stereo unspecified) | 20 | 224% | -4% | -2 | -4% | -2%
Cc1cccc(CNC(=O)C(C)n2nc(C)c3c(C)n(-c4ccccc4)nc3c2=O)c1 (stereo unspecified) | -2 | 10µM* | ? | -5 | 8% | -22%
CC(=O)c1ccc(NC(=O)C2CCN(c3nnc(C)c4c(C)n(-c5ccccc5)nc34)CC2)cc1 | . | . | . | . | . | -22%
CCN1CCN(c2ccc(S(=O)(=O)N3CCCCC3)cc2NC(=O)c2ccccc2)CC1 | . | -13% | ? | . | . | -1%
Cc1cc(C(=O)NCC(=O)OCC(=O)NCC2CCCO2)ccc1[N+](=O)[O-] (stereo unspecified) | . | -2% | 2% | . | . | 5%
O=C(OCc1nc2ccccc2s1)c1ccccc1O | 58* | 71% | 119% | 67* | . | -16%
COc1ccc(Cl)cc1NC(=O)Cn1cc2c(n1)CCC(C)C2 (stereo unspecified) | . | . | . | . | . | 1%
COc1ccc(SCC(=O)Nc2ccccc2Cl)cc1 | 13 | -2% | -10% | 7 | -16% | 9%
CCn1c(SCC(=O)Nc2ccc(OC)c(OC)c2)nnc1-c1ccco1 | -1 | -6% | -11% | -2 | 4% | -12%
C/C(CC(=O)Nc1ccc2ccccc2c1)=N\NC(=O)c1cnccn1 | 52* | 49% | ? | 29* | -2% | ?
O=S(=O)(c1ccc(-c2ccon2)s1)N1CCN(c2ccncc2)CC1 | -18 | 5% | 1.3µM* | 0 | ? | ?
COc1ccc(-n2c(-c3ccc(C)cc3)cc3c2CC(C)(C)CC3=O)c(OC)c1 | . | . | . | . | . | 9%
CCOc1ccc(/C=N/Nc2cc(C)nc(N3CCOCC3)n2)cc1 | 35 | -20% | 33% | -2 | 4% | -1%
CC(C)CC(NC(=O)NC(CCC(=O)O)C(=O)O)C(=O)O (stereo unspecified) | -7 | . | . | -3 | . | .
Cc1ccsc1CN(C)C(=O)CN1C(=O)NC(c2ccccc2)(c2ccccc2)C1=O | . | 9.3µM* | 13µM* | . | . | 3%
CC(=O)N(c1ccccc1)c1nc(/C=C/C(=O)Nc2c(C)cc(C)cc2C)cs1 | 11 | ? | ? | -2 | 2% | 0%
C[C@]12O[C@H](C[C@]1(O)CO)n1c3ccccc3c3c4c(c5c6ccccc6n2c5c31)CNC4=O | . | 0.15µM* | 0.17µM* | . | . | .
COc1ccccc1C1C(C(C)=O)=C(C)N=c2s/c(=C\c3cc(OC)c(OC)c(OC)c3)c(=O)n21 (stereo unspecified) | -1 | ? | 9.3µM* | -3 | 20% | -1%
O=C1COc2ccc(NC(=O)c3ccccc3C(=O)O)cc2N1 | -4 | 37% | 0% | -5 | 13% | 0%
COc1ccc(C2=NOC(C(=O)NCc3ccc(F)cc3)C2)cc1OC (stereo unspecified) | -5 | 2.3µM* | -28% | -5 | 1% | -13%
COc1cc(/C=N\Nc2cc(=O)n(C)c(=O)n2C)ccc1O | 4 | 14% | 17% | 7 | -22% | 3%
SMILES | Shiga inhibitor | Pf growth 96h | Pf growth 48h | CHX counter | NS1 inh | Sm TGR inh
CC1CC(C)CN(C(=O)c2ccc(N3CC4CC(C3)c3cccc(=O)n3C4)c([N+](=O)[O-])c2)C1 (stereo unspecified) | -11 | ? | -16% | -3 | 5% | -15%
COc1cccc(CNC(=O)c2ccc(Cl)c(S(=O)(=O)N3CCOCC3)c2)c1 | . | 6.6µM* | 8.3µM* | . | . | 13%
CCOc1nc(C)ccc1-c1noc(-c2ccco2)n1 | 42 | 21% | 153% | 32* | -25% | 14%
O=C(Cn1c2[n+](c3ccc(C(F)(F)F)cc31)CCCCC2)c1cccc([N+](=O)[O-])c1 | 1 | 13µM* | 15µM* | 4 | . | -19%
CCOC(=O)N1CCN(C(=O)C2CC(c3cc(OC)ccc3OC)=NO2)CC1 (stereo unspecified) | -8 | ? | ? | -1 | 2% | -1%
COc1ccccc1Oc1ccc(N/C=C/C(=O)C(C)(C)C)cc1 | 45 | 0% | 0% | 14 | 9% | .
CCN1c2ccccc2-c2nc3ccccc3n2C1c1ccncc1 (stereo unspecified) | -14 | 10µM* | 5.2µM* | -7 | -132% | 0%
CCOc1cc(NC(=O)C2CC2)c(OCC)cc1NC(=O)c1cc(OC)c(OC)c(OC)c1 | -3 | -19% | -13% | -3 | -1% | 3%
C/C=C(\CS(=O)(=O)c1ccccc1)S(=O)(=O)c1ccccc1 | 44* | 23% | ? | 15* | 0% | 35µM*
CN(CC(=O)Nc1cccc(F)c1)CC(=O)N1CCCCC1 | . | 42% | 5% | . | . | -3%
CN(CC(=O)Nc1ccccc1Cl)C(=O)COC(=O)c1cc(S(=O)(=O)N(C)C)ccc1N1CCCC1 | . | 7% | 9% | . | . | 18%
Cc1cc(NC(=O)c2cc(-c3ccc(Br)cc3)on2)nn1Cc1ccc(Cl)cc1 | . | . | . | . | . | 0%
Cc1cccc(C)c1N1C(=O)CC(N2CCSCC2)C1=O (stereo unspecified) | 5 | 0% | -19% | -1 | -2% | 45µM*
CCCOC(=O)c1c(NC(=O)C2c3ccccc3Oc3ccccc32)sc2c1CCCC2 | . | . | . | . | . | 3%
Cn1c(COc2ccc(Cl)cc2)nnc1SCc1ncc(-c2ccccc2)o1 | -19 | ? | ? | -1 | -52% | 22µM*
Cc1ccc(NC(=O)c2ccc(-n3cccn3)c([N+](=O)[O-])c2)cc1 | 22 | ? | -12% | 21* | -26% | ?
Cn1c(=O)n(C/C=C/c2ccccc2)c(=O)c2c1nc1n2CCCN1c1ccc(F)cc1 | -6 | ? | 12µM* | 2 | 3% | 0%
Cc1ccc2nc3c(cc(C(=O)NCCN4CCOCC4)c(=N)n3CCCN3CCOCC3)c(=O)n2c1 | -5 | ? | 12µM* | -6 | 6% | 0%
CC1CCC(C(C)C)C(OCC(O)CN2CCCC(C)C2)C1 (stereo unspecified) | 12 | 13µM* | ? | 1 | . | -6%
CCN1CCN(C(c2ccccc2)c2sc3nc(C)nn3c2O)CC1 (stereo unspecified) | 11 | 34% | 8% | -3 | 2% | 9%
Cc1ccc(N(CC(=O)NCCc2ccc(Cl)cc2)S(=O)(=O)N(C)C)cc1 | . | . | . | . | . | -1%
